Compounds without any hit were thinned out: in the full panel of roughly 83,000, 20% have a hit.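 The test compound was applied at a single concentration to cells in 96-well plates for 48 hours, and percent growth was recorded.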 The source made the active and inactive calls. The calls were made as follows: active = growth percent below 10; inactive = the rest.

In one assay the test system is M14 melanoma. The assay can be described thus: NCI-60 one-dose screen, 48 h (100 = growth as untreated, 0 = no growth, -100 = all killed). The note with it: 10 µM unless noted.
As for `CCCOc1ccc2nc(NC(=O)OC)[nH]c2c1`, the growth was 2.83% (active).

Regarding `COc1cccc(/C=C2\Oc3cc(OCCN4CCCC4)ccc3C2=O)c1`, the growth was 98.7% (inactive).

As to `COc1ccc(/C=C2\Oc3cc(OCCCCN4CCCC4)ccc3C2=O)cc1`, the growth is 86.2% (inactive).

Turning to `COc1cccc(-c2nn(C(C)(C)C)cc2-c2ccnc(NCCCNS(=O)(=O)c3cccc4ccccc34)c2)c1`, the growth was 101% (inactive).

Regarding `COc1cccc(-c2nc3sccn3c2-c2ccnc(NCCCNS(=O)(=O)c3c(Cl)cccc3Cl)c2)c1`, the growth was 60.5% (inactive).

As to `O=C1c2cc3c(cc2-c2c1c1cc(F)c(F)cc1c(=O)n2CCCn1ccnc1)OCO3`, the growth is 8.25% (active).

As for `O=C(/C=C/c1cccc(Cl)c1)c1ccc(O)c(CN2CCN(c3cc4c(cc3F)c(=O)c(C(=O)O)cn4C3CC3)CC2)c1`, the growth was 43% (inactive).

`CCCn1c(=O)[nH]c(N)c([C@H]2c3ccccc3Oc3[nH]c(=O)n(CCC)c(=O)c32)c1=O`: the growth is 83.8% (inactive).

Turning to `N#CCCN=Nc1c(O)[nH]c2ccc(F)cc12`, the growth is 98% (inactive).

`COc1ccc(-c2n[nH]nc2-c2csc3ccccc23)cc1OC`: the growth was 7.35% (active).

Take `COc1cc(/C=C/c2cc(O)c3cc(C(C)=O)c(=O)oc3c2)cc2c1O[C@]1(C)CC[C@@H](O)C(C)(C)[C@H]1C2`: the growth was -49.4% (active).

With `O=C(N=Nc1c(O)[nH]c2ccc(Br)cc12)c1cc(-c2ccccc2)on1`, the growth was 104% (inactive).

Turning to `CSc1nc(NCc2ccccc2)c(C#N)c(-c2cccc([N+](=O)[O-])c2)n1`, the growth was 98% (inactive).

As for `O=S(=O)(Nc1ccc(Cl)c(F)c1)c1ccc(-c2cnc(C3CC3)o2)cc1`, the growth is 19.5% (inactive).

In the case of `CC1(C)CC[C@]2(C(=O)Nc3ccccn3)CC[C@]3(C)C(=CC[C@@H]4[C@@]5(C)C/C(=C/c6cccnc6)C(=O)C(C)(C)[C@@H]5CC[C@]43C)[C@H]2C1`, the growth was 35.6% (inactive).

As for `O=S(=O)(Nc1ccc(Br)c(Cl)c1)c1ccc(-c2cnc(C3CC3)o2)cc1`, the growth was 5.11% (active).

As for `C=C(C)[C@@H]1CC[C@]2(C(N)=O)CC[C@]3(C)[C@H](CC[C@@H]4[C@@]5(C)C/C(=C/c6ccco6)C(=O)C(C)(C)[C@@H]5CC[C@]43C)[C@@H]12`, the growth was 85.1% (inactive).

In the case of `Cc1nc2c3c(-c4ccccc4)c(-c4ccccc4)oc3ncn2n1`, the growth is 102% (inactive).

As to `COc1cccc(-c2nn(C(C)(C)C)cc2-c2ccnc(NCCCNS(=O)(=O)c3ccc(C)cc3)c2)c1`, the growth was 105% (inactive).

In the case of `COc1ccc(-c2nc3ccc(-c4nc5ccc(N6CCN(c7ccc(F)cc7)CC6)cc5[nH]4)cc3[nH]2)cc1OC`, the growth was 61.8% (inactive).

In the case of `O=C1NC(=S)NC(=O)C1CC(=O)n1c(-c2ccccc2)nc2ccccc21`, the growth is 99% (inactive).

Turning to `CSc1nc(NCCN2CCOCC2)c(C#N)c(-c2cccc([N+](=O)[O-])c2)n1`, the growth is 101% (inactive).

Take `N#Cc1c(-c2ccc(Cl)cc2)nc(N=Nc2c(O)[nH]c3ccc(Cl)cc23)nc1N1CCOCC1`: the growth was 93.6% (inactive).

Turning to `Cc1ccc(NS(=O)(=O)c2ccc(-c3cnc(C4CC4)o3)cc2)cc1C`, the growth was 25.6% (inactive).

Take `Oc1ccccc1-c1nnc(CNc2ccc(Cl)cc2)o1`: the growth is 10.8% (inactive).

For another assay, the system named is HCT-15 colon. Described as above. The note with it: 10 µM unless noted.
For the compound `N#C/C(=C\c1ccc(-c2ccc(Cl)c(Cl)c2)o1)c1nc(-c2ccco2)cs1`, the growth was 34.6% (inactive).

With `CC(C)C1=C[C@@]23CC[C@@H]4[C@](C)(CCC[C@@]4(C)C(=O)N4CCCNCC4)[C@H]2C[C@@H]1[C@H]1C(=O)CCC(=O)[C@H]13`, the growth is 97.5% (inactive).

Regarding `COc1ccc(CCNc2nc(SC)nc(-c3cccc([N+](=O)[O-])c3)c2C#N)cc1OC`, the growth is 90.9% (inactive).

With `Cc1cc(NS(=O)(=O)c2ccc(-c3cnc(C4CC4)o3)cc2)ccc1Cl`, the growth was 17% (inactive).

As to `COc1ccc(-c2cc(C(=O)N=Nc3c(O)[nH]c4ccc(Br)cc34)no2)cc1`, the growth was 100% (inactive).

With `CCCOc1cc2ccccc2cc1C(=O)Nc1nc(NC)c2c(ccc3nccc32)[nH]1`, the growth was -50% (active).

As for `CCCCN(CCCC)CCCn1c(-c2ccccc2)ccc1-c1ccccc1`, the growth is 55.3% (inactive).

As to `Cc1nc2ccccc2n1C(=O)C[C@@H]1NC(=S)NC1=O`, the growth was 93% (inactive).

In the case of `N#CCCN=Nc1c(O)[nH]c2ccc([N+](=O)[O-])cc12`, the growth was 102% (inactive).

`Cc1cc(N2CCOCC2)nc(NCc2cc(Nc3ccnc4cc(Cl)ccc34)ccc2F)n1`: the growth is -81.9% (active).

Take `Nc1n[nH]c2ccc([C@@H]3Nc4cc5c(cc4[C@H]4C6CCC(C6)[C@@H]34)C(=O)NC5)cc12` (stereo partly drawn): the growth was 15.2% (inactive).

In the case of `c1ccc(-c2c(-c3ccccc3)[n+](Cc3ccc4ccccc4c3)c(-c3ccc(-c4nc5ccccc5s4)cc3)n2Cc2ccc3ccccc3c2)cc1`, the growth was -91.5% (active).

On to `C=CC(=O)Nc1cccc(-c2nc(SC)nc(NCc3ccccc3)c2C#N)c1`, for which the growth is 58.4% (inactive).

`CCCOc1ccc2nc(NC(=O)OC)[nH]c2c1`: the growth was 12.4% (inactive).

As for `COc1cccc(/C=C2\Oc3cc(OCCN4CCCC4)ccc3C2=O)c1`, the growth was 67% (inactive).

For `COc1ccc(/C=C2\Oc3cc(OCCCCN4CCCC4)ccc3C2=O)cc1`, the growth was 9.45% (active).

With `COc1cccc(-c2nn(C(C)(C)C)cc2-c2ccnc(NCCCNS(=O)(=O)c3cccc4ccccc34)c2)c1`, the growth is 108% (inactive).

Regarding `COc1cccc(-c2nc3sccn3c2-c2ccnc(NCCCNS(=O)(=O)c3c(Cl)cccc3Cl)c2)c1`, the growth was 37.7% (inactive).

As for `O=C1c2cc3c(cc2-c2c1c1cc(F)c(F)cc1c(=O)n2CCCn1ccnc1)OCO3`, the growth is 4.66% (active).

As to `O=C(/C=C/c1cccc(Cl)c1)c1ccc(O)c(CN2CCN(c3cc4c(cc3F)c(=O)c(C(=O)O)cn4C3CC3)CC2)c1`, the growth was 17.5% (inactive).

Take `CCCn1c(=O)[nH]c(N)c([C@H]2c3ccccc3Oc3[nH]c(=O)n(CCC)c(=O)c32)c1=O`: the growth is 48.9% (inactive).

As to `N#CCCN=Nc1c(O)[nH]c2ccc(F)cc12`, the growth was 101% (inactive).

As for `COc1ccc(-c2n[nH]nc2-c2csc3ccccc23)cc1OC`, the growth was 16.4% (inactive).

As to `COc1cc(/C=C/c2cc(O)c3cc(C(C)=O)c(=O)oc3c2)cc2c1O[C@]1(C)CC[C@@H](O)C(C)(C)[C@H]1C2`, the growth is 14.4% (inactive).

Take `O=C(N=Nc1c(O)[nH]c2ccc(Br)cc12)c1cc(-c2ccccc2)on1`: the growth was 103% (inactive).

Regarding `CSc1nc(NCc2ccccc2)c(C#N)c(-c2cccc([N+](=O)[O-])c2)n1`, the growth was 95.9% (inactive).

As for `O=S(=O)(Nc1ccc(Cl)c(F)c1)c1ccc(-c2cnc(C3CC3)o2)cc1`, the growth was 21.1% (inactive).

Take `CC1(C)CC[C@]2(C(=O)Nc3ccccn3)CC[C@]3(C)C(=CC[C@@H]4[C@@]5(C)C/C(=C/c6cccnc6)C(=O)C(C)(C)[C@@H]5CC[C@]43C)[C@H]2C1`: the growth was 18.9% (inactive).

`O=S(=O)(Nc1ccc(Br)c(Cl)c1)c1ccc(-c2cnc(C3CC3)o2)cc1`: the growth was 20.7% (inactive).

Regarding `C=C(C)[C@@H]1CC[C@]2(C(N)=O)CC[C@]3(C)[C@H](CC[C@@H]4[C@@]5(C)C/C(=C/c6ccco6)C(=O)C(C)(C)[C@@H]5CC[C@]43C)[C@@H]12`, the growth was 86.9% (inactive).

For `Cc1nc2c3c(-c4ccccc4)c(-c4ccccc4)oc3ncn2n1`, the growth was 101% (inactive).

Regarding `COc1cccc(-c2nn(C(C)(C)C)cc2-c2ccnc(NCCCNS(=O)(=O)c3ccc(C)cc3)c2)c1`, the growth was 107% (inactive).

Regarding `COc1ccc(-c2nc3ccc(-c4nc5ccc(N6CCN(c7ccc(F)cc7)CC6)cc5[nH]4)cc3[nH]2)cc1OC`, the growth was 44.7% (inactive).

As to `O=C1NC(=S)NC(=O)C1CC(=O)n1c(-c2ccccc2)nc2ccccc21`, the growth was 94.3% (inactive).

Regarding `CSc1nc(NCCN2CCOCC2)c(C#N)c(-c2cccc([N+](=O)[O-])c2)n1`, the growth is 97.4% (inactive).

Regarding `N#Cc1c(-c2ccc(Cl)cc2)nc(N=Nc2c(O)[nH]c3ccc(Cl)cc23)nc1N1CCOCC1`, the growth is 100% (inactive).

On to `Cc1ccc(NS(=O)(=O)c2ccc(-c3cnc(C4CC4)o3)cc2)cc1C`, for which the growth was 19.5% (inactive).

On to `Oc1ccccc1-c1nnc(CNc2ccc(Cl)cc2)o1`, for which the growth was 20.7% (inactive).

For the origin of these results see PubChem BioAssay (NCI).
